# Reference: the emibetuzumab library of Makowski et al. (2022)
# The other results are listed elsewhere or left out. The hit rate among all sequences tested is not known here.
# B1: VH:VL chains; a variant is named by its letters at X, in order (parent)
# chain 1: QVQLVQSGAEVKKPGASVKVSCKASGYTFTDYXMHWVRQAPGQGLEWMGXVNPNXXXTTYNQKFEGRVTMTTDTSTSTAYMELRSLRSDDTAVYYCARXNXLDXWGQGTTVTVSS
# chain 2: DIQMTQSPSSLSASVGDRVTITCSVSSSVSSIYLHWYQQKPGKAPKLLIYSTSNLASGVPSRFSGSGSGTDFTLTISSLQPEDFATYYCQVYSGYPLTFGGGTKVEIK
# Variants of: B1
# Assay: yeast display scFab, FACS + sequencing
# Settings: with MET
# How it was run: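 A heavy-chain CDR mutant scFab library on yeast was enriched magnetically with HGFR-Fc-coated Protein A beads for two rounds and then by FACS after labelling with 1 nM HGFR-Fc and anti-Myc in PBSB with 1% milk for 3 h at room temperature, gating the top 50% antigen-positive cells. Antigen binding was judged positive if a sequence turned up in both antigen-positive deep-sequencing samples and negative if it turned up only in the input.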
row,Variant,antigen binding call
1,DAGGGDWD,no binding
2,DAGGADVY,no binding
3,YATAADWD,no binding
4,ATRTDDVF,no binding
5,DEGEDAGA,no binding
6,SEEGSDAS,no binding
7,YARGTAVD,no binding
8,YKRRDSVD,binds
9,YKRGSAVD,binds
10,YKTGDSVD,binds
11,YKRGSFVD,no binding
12,DGGTNSSA,no binding
13,DEGGTALA,no binding
14,SEGTGSGD,no binding
15,FGGEGDGA,no binding
16,YKRGGSWD,binds
17,YKRGSSWD,binds
18,YKTGDSWV,no binding
19,YKTGSSWD,binds

row,Variant,antigen binding call
1,VKRATSWD,no binding
2,DGARNFGV,no binding
3,DTGANDWV,no binding
4,DATGGAAA,no binding
5,SKGRGAWV,binds
6,SRGANAWD,no binding
7,SAGRGDWD,no binding
8,SRGRGAWD,binds
9,SKGGSAWD,no binding
10,SRGRGSWD,binds
11,SKGRGAWD,binds
12,SKAENAWV,no binding
13,SAGGGAWV,no binding
14,DRGRDDLV,no binding
15,AATTDDAV,no binding
16,SGRGNAAD,no binding
17,ATTKSDGV,no binding
18,VEGGTDVA,no binding
19,DAGTGSGA,no binding

row,Variant,antigen binding call
1,YRRRGDVV,binds
2,YTRGADVV,no binding
3,YERRNDVV,binds
4,YRRRGYVV,binds
5,YRRRGVVV,binds
6,SREGGVVV,no binding
7,YEGGTDVV,no binding
8,YEGTGDVV,no binding
9,YRARGVVV,no binding
10,SGGRDSGV,no binding
11,AARADDSA,no binding
12,YRAEGYVV,binds
13,VGGGAAGV,no binding
14,YTEKTFSD,no binding
15,YRGRGVSD,binds
16,YRGRGFSD,binds
17,YKGRGFSD,no binding
18,YRGRGFSA,binds
19,FRGRGFSA,no binding
